Reference: PubChem BioAssay (NCI)
This is part of a sample that, as a whole, favours compounds with a hit. Of some 79,000 tested, about 15% had one in any assay. Values without a mark were called inactive. Activity calls are given as the source filed them. Cut-off read from the data, not from the text of the source: active = growth inhibition above about 70%; inactive = the rest.

Columns and labels:
[1] = NCI Yeast Anticancer Drug Screen. Data for the wt1 strain (AID 149);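 note: 0% = growth of vehicle-treated wt1 cultures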; conditions: S. cerevisiae wt1 strain (SPY 50644) growth inhibition, stronger effect = higher value
Summary of the method: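 Vehicle-normalised growth inhibition; strain wt1; compound exposure.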

[2] = NCI Yeast Anticancer Drug Screen. Data for the rad50EPP+ strain (AID 151);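 note: 0% = growth of vehicle-treated control cultures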; conditions: S. cerevisiae rad50 mutant strain, stronger effect = higher value
Summary of the method: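 Yeast strain carrying rad50 alteration (rad50EPP+) exposed to compounds; growth inhibition measured relative to vehicle-treated controls.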

[3] = NCI Yeast Anticancer Drug Screen. Data for the mgt1 strain (AID 153); conditions: S. cerevisiae mgt1 mutant growth inhibition, stronger effect = higher value
Summary of the method: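 Yeast mgt1 strain (DNA repair/cell-cycle alteration panel) exposed to compounds; growth inhibition measured relative to vehicle-treated controls.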

[4] = NCI Yeast Anticancer Drug Screen. Data for the rad50 strain (AID 155);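 note: 0% = growth of vehicle-only cultures of the same strain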; conditions: S. cerevisiae rad50 strain growth inhibition, stronger effect = higher value
Summary of the method: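 A DNA repair-deficient yeast mutant serves as the test organism; compound-induced growth inhibition is calculated against vehicle-treated cells.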

[5] = NCI Yeast Anticancer Drug Screen. Data for the mec2-1 strain (AID 157); conditions: S. cerevisiae mec2-1 strain, stronger effect = higher value
Summary of the method: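 mec2-1 yeast strain, carrying an alteration in DNA damage repair or cell cycle control, was exposed to compounds; growth inhibition was measured relative to vehicle-treated controls.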

[6] = NCI Yeast Anticancer Drug Screen. Data for the sgs1 mgt1 strain (AID 161);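 note: 0% = growth of cultures given vehicle only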; conditions: S. cerevisiae sgs1 mgt1 strain, stronger effect = higher value
Summary of the method: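 Growth of a repair-deficient yeast mutant was monitored after compound treatment and expressed as inhibition relative to vehicle-treated cultures.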

[7] = NCI Yeast Anticancer Drug Screen. Data for the CLN2oe strain (AID 163);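 note: 0% = growth of vehicle-only control cultures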; conditions: S. cerevisiae CLN2oe strain, stronger effect = higher value
Summary of the method: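 Yeast cells carrying a defined cell-cycle control alteration were exposed to test compounds. Growth inhibition was scored against vehicle-treated control cultures.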

[8] = NCI Yeast Anticancer Drug Screen. Data for the cln2 rad14 strain (AID 165);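 note: 0% = growth equal to vehicle treated cultures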; conditions: S. cerevisiae cln2 rad14 strain, stronger effect = higher value
Summary of the method: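 Yeast carrying cln2 and rad14 alterations (cell cycle control and DNA damage repair) were exposed to compounds. Growth inhibition was measured against vehicle-treated controls.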

[9] = NCI Yeast Anticancer Drug Screen. Data for the bub3 strain (AID 167); conditions: S. cerevisiae bub3 mutant strain, stronger effect = higher value
Summary of the method: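 Inhibition values come from growth of compound-treated mutant yeast normalised to vehicle-treated controls.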

[10] = NCI Yeast Anticancer Drug Screen. Data for the wt2 strain (AID 169);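 note: 0% = growth of vehicle-treated yeast cultures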; conditions: S. cerevisiae wt2 strain growth inhibition, stronger effect = higher value
Summary of the method: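 Yeast cells were exposed to test compounds, and growth inhibition was measured relative to vehicle-treated controls.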

[11] = NCI Yeast Anticancer Drug Screen. Data for the mlh1 strain (AID 171);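 note: 0% = growth of vehicle-treated control cultures of the same strain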; conditions: S. cerevisiae mlh1 strain growth inhibition, stronger effect = higher value
Summary of the method: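 Yeast carrying a defined genetic alteration in DNA damage repair or cell cycle control were exposed to test compounds. Growth inhibition was measured relative to vehicle-treated controls.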

[12] = NCI Yeast Anticancer Drug Screen. Data for the sgs1 strain (AID 173);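 note: 0% = growth of vehicle-only control cultures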; conditions: S. cerevisiae sgs1 mutant, stronger effect = higher value
Summary of the method: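 Yeast mutant strains carrying defined defects in DNA damage repair or cell cycle control were exposed to test compounds. Growth inhibition was scored against vehicle-treated controls.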

[13] = NCI Yeast Anticancer Drug Screen. Data for the rad18 strain (AID 177); conditions: S. cerevisiae rad18 mutant growth inhibition, stronger effect = higher value
Summary of the method: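 Yeast carrying a defined DNA damage repair alteration were exposed to compounds. Growth inhibition was expressed relative to vehicle-treated controls.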

[14] = NCI Yeast Anticancer Drug Screen. Data for the mlh1 rad18 strain (AID 175); conditions: S. cerevisiae mlh1 rad18 strain growth inhibition, stronger effect = higher value
Summary of the method: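 Growth inhibition of the yeast strain was measured after compound exposure and expressed relative to vehicle-treated controls. The strain carries defined defects in DNA damage repair.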

[15] = at 5.0 µM (retest, dose inferred, filed as 0.5)
[16] = at 50.0 µM (retest, dose inferred, filed as 5.0)

With `CN(C)CCNC(=O)c1cccc2nc3c4ccccc4c4ccccc4c3nc12` the growth inhibition ([1]; at 1.2 µM) was -1%, the growth inhibition ([1]; at 3.7 µM) was 2% and the growth inhibition ([1]; at 11.0 µM) was 28%. For the same molecule, the growth inhibition ([1]; at 33.0 µM) was 97% (active), the growth inhibition ([1]; at 100.0 µM) was 95% (active) and the growth inhibition ([2]; at 1.2 µM) was 6%. The growth inhibition ([2]; at 3.7 µM) was 25%, the growth inhibition ([2]; at 11.0 µM) was 90% (active) and the growth inhibition ([2]; at 33.0 µM) was 96% (active). For the same molecule, the growth inhibition ([2]; at 100.0 µM) was 93% (active), the growth inhibition ([3]; at 1.2 µM) was 1% and the growth inhibition ([3]; at 3.7 µM) was 1%. For the same molecule, the growth inhibition ([3]; at 11.0 µM) was 43%, the growth inhibition ([3]; at 33.0 µM) was 99% (active) and the growth inhibition ([3]; at 100.0 µM) was 95% (active). The growth inhibition ([4]; at 1.2 µM) was -9%, the growth inhibition ([4]; at 3.7 µM) was -24% and the growth inhibition [4, 15] was 65%. The growth inhibition ([4]; at 11.0 µM) was 98% (active), the growth inhibition ([4]; at 33.0 µM) was 98% (active) and the growth inhibition [4, 16] was 96% (active). The growth inhibition ([4]; at 50.0 µM) was 96.7% (active), the growth inhibition ([4]; at 100.0 µM) was 91% (active) and the growth inhibition ([5]; at 1.2 µM) was 0%. It also gave a growth inhibition ([5]; at 3.7 µM) of 1%, a growth inhibition [5, 15] of 8% and a growth inhibition ([5]; at 11.0 µM) of 35%. The growth inhibition ([5]; at 33.0 µM) was 99% (active), the growth inhibition [5, 16] was 96% (active) and the growth inhibition ([5]; at 50.0 µM) was 95.8% (active). The growth inhibition ([5]; at 100.0 µM) was 94% (active), the growth inhibition [6, 15] was 17% and the growth inhibition [6, 16] was 97% (active). For the same molecule, the growth inhibition ([6]; at 50.0 µM) was 96.2% (active), the growth inhibition ([7]; at 1.2 µM) was 0% and the growth inhibition ([7]; at 3.7 µM) was -3%. For the same molecule, the growth inhibition ([7]; at 11.0 µM) was 29%, the growth inhibition ([7]; at 33.0 µM) was 97% (active) and the growth inhibition ([7]; at 100.0 µM) was 92% (active). The growth inhibition [8, 15] was 18%, the growth inhibition [8, 16] was 95% (active) and the growth inhibition ([8]; at 50.0 µM) was 95% (active). It also gave a growth inhibition ([9]; at 1.2 µM) of -1%, a growth inhibition ([9]; at 3.7 µM) of 2% and a growth inhibition [9, 15] of 7%. For the same molecule, the growth inhibition ([9]; at 11.0 µM) was 93% (active), the growth inhibition ([9]; at 33.0 µM) was 97% (active) and the growth inhibition [9, 16] was 96% (active). The growth inhibition ([9]; at 50.0 µM) was 95.4% (active), the growth inhibition ([9]; at 100.0 µM) was 92% (active) and the growth inhibition ([10]; at 1.2 µM) was 1%. The growth inhibition ([10]; at 3.7 µM) was 9%, the growth inhibition ([10]; at 11.0 µM) was 29% and the growth inhibition ([10]; at 33.0 µM) was 97% (active). The growth inhibition ([10]; at 100.0 µM) was 94% (active), the growth inhibition ([11]; at 1.2 µM) was 1% and the growth inhibition ([11]; at 3.7 µM) was 2%. For the same molecule, the growth inhibition ([11]; at 11.0 µM) was 53%, the growth inhibition ([11]; at 33.0 µM) was 98% (active) and the growth inhibition ([11]; at 100.0 µM) was 94% (active). For the same molecule, the growth inhibition ([12]; at 1.2 µM) was 1%, the growth inhibition ([12]; at 3.7 µM) was 4% and the growth inhibition ([12]; at 11.0 µM) was 73% (active). For the same molecule, the growth inhibition ([12]; at 33.0 µM) was 98% (active), the growth inhibition ([12]; at 100.0 µM) was 95% (active) and the growth inhibition ([13]; at 1.2 µM) was 5%. The growth inhibition ([13]; at 3.7 µM) was 11%, the growth inhibition ([13]; at 11.0 µM) was 72% (active) and the growth inhibition ([13]; at 33.0 µM) was 98% (active). The growth inhibition ([13]; at 100.0 µM) was 93% (active).
`COc1ccc(C(=O)NCCN(C)C)c2nc3ccccc3cc12` gave a growth inhibition ([1]; at 1.2 µM) of -11%, a growth inhibition ([1]; at 3.7 µM) of 21% and a growth inhibition ([1]; at 11.0 µM) of -2%. The growth inhibition ([1]; at 33.0 µM) was -6%, the growth inhibition ([1]; at 100.0 µM) was 39% and the growth inhibition ([2]; at 1.2 µM) was 13%. For the same molecule, the growth inhibition ([2]; at 3.7 µM) was 46%, the growth inhibition ([2]; at 11.0 µM) was 63% and the growth inhibition ([2]; at 33.0 µM) was 90% (active). The growth inhibition ([2]; at 100.0 µM) was 96% (active), the growth inhibition ([3]; at 1.2 µM) was 7% and the growth inhibition ([3]; at 3.7 µM) was 19%. It also gave a growth inhibition ([3]; at 11.0 µM) of 14%, a growth inhibition ([3]; at 33.0 µM) of 17% and a growth inhibition ([3]; at 100.0 µM) of 67%. The growth inhibition ([5]; at 1.2 µM) was 18%, the growth inhibition ([5]; at 3.7 µM) was 17% and the growth inhibition [5, 15] was 14%. It also gave a growth inhibition ([5]; at 11.0 µM) of 18%, a growth inhibition ([5]; at 33.0 µM) of 30% and a growth inhibition [5, 16] of 59%. The growth inhibition ([5]; at 50.0 µM) was 71.2% (active), the growth inhibition ([5]; at 100.0 µM) was 80% (active) and the growth inhibition [6, 15] was 18%. For the same molecule, the growth inhibition [6, 16] was 39%, the growth inhibition ([6]; at 50.0 µM) was 30.6% and the growth inhibition ([7]; at 1.2 µM) was 29%. It also gave a growth inhibition ([7]; at 3.7 µM) of 26%, a growth inhibition ([7]; at 11.0 µM) of 29% and a growth inhibition ([7]; at 33.0 µM) of 41%. For the same molecule, the growth inhibition ([7]; at 100.0 µM) was 73% (active), the growth inhibition [8, 15] was 17% and the growth inhibition [8, 16] was 25%. For the same molecule, the growth inhibition ([8]; at 50.0 µM) was 10.7%, the growth inhibition ([9]; at 1.2 µM) was 12% and the growth inhibition ([9]; at 3.7 µM) was 11%. The growth inhibition [9, 15] was 22%, the growth inhibition ([9]; at 11.0 µM) was 9% and the growth inhibition ([9]; at 33.0 µM) was 9%. The growth inhibition [9, 16] was 36%, the growth inhibition ([9]; at 50.0 µM) was -31.9% and the growth inhibition ([9]; at 100.0 µM) was 41%. The growth inhibition ([10]; at 1.2 µM) was -16%, the growth inhibition ([10]; at 3.7 µM) was -8% and the growth inhibition ([10]; at 11.0 µM) was -15%. The growth inhibition ([10]; at 33.0 µM) was -8%, the growth inhibition ([10]; at 100.0 µM) was 90% (active) and the growth inhibition ([11]; at 1.2 µM) was 26%. The growth inhibition ([11]; at 3.7 µM) was 23%, the growth inhibition ([11]; at 11.0 µM) was 18% and the growth inhibition ([11]; at 33.0 µM) was 29%. For the same molecule, the growth inhibition ([11]; at 100.0 µM) was 75% (active), the growth inhibition ([12]; at 1.2 µM) was 15% and the growth inhibition ([12]; at 3.7 µM) was 16%. It also gave a growth inhibition ([12]; at 11.0 µM) of 10%, a growth inhibition ([12]; at 33.0 µM) of 10% and a growth inhibition ([12]; at 100.0 µM) of 62%. It also gave a growth inhibition [14, 15] of 19%, a growth inhibition [14, 16] of 64% and a growth inhibition ([14]; at 50.0 µM) of 19.6%.
